Experiment [1] has as its target T1, Ephrin type-A receptor 3 (Homo sapiens) (UniProt P29320).
T1 sequence (whole entry): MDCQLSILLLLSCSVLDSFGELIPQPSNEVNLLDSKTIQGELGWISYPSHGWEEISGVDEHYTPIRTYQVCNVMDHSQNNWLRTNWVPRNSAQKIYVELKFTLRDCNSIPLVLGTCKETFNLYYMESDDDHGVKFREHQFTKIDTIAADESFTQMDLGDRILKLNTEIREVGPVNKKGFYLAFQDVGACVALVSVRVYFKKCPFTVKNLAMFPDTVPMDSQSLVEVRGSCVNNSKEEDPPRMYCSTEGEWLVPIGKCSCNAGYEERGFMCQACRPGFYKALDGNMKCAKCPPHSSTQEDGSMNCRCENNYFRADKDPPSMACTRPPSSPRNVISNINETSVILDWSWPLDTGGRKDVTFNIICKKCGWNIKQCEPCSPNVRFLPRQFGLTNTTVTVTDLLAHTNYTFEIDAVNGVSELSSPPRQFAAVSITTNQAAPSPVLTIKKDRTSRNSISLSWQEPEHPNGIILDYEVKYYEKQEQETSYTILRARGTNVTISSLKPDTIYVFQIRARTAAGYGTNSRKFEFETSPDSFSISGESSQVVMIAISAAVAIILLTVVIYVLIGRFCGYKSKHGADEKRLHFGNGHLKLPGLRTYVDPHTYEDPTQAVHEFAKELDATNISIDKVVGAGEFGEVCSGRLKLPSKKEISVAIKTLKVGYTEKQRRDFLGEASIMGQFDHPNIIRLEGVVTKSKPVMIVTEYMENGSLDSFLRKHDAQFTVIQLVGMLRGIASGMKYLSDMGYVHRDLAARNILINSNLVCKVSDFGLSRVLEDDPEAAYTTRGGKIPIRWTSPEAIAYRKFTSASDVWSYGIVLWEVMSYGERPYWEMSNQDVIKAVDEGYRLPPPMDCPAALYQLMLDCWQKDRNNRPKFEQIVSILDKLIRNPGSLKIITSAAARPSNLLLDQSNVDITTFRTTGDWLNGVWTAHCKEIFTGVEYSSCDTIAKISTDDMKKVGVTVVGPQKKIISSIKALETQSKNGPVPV
The settings on record: at 10 µM.

The target in experiment [2] is Ephrin type-A receptor 4 (Homo sapiens) (UniProt P54764). The settings on record: at 1 µM.
The target is the same in experiment [3]. The settings on record: at 10 µM.
In experiment [4] the target is Ephrin type-A receptor 5 (Homo sapiens) (UniProt P54756). The settings on record: at 1 µM.
Experiment [5] has the same target. The settings on record: at 10 µM.
Experiment [6] addresses Ephrin type-A receptor 7 (Homo sapiens) (UniProt Q15375). The settings on record: at 1 µM.
The target is the same in experiment [7]. The settings on record: at 10 µM.
Experiment [8] has as its target T2, Ephrin type-A receptor 8 (Homo sapiens) (UniProt P29322).
T2 sequence (whole entry): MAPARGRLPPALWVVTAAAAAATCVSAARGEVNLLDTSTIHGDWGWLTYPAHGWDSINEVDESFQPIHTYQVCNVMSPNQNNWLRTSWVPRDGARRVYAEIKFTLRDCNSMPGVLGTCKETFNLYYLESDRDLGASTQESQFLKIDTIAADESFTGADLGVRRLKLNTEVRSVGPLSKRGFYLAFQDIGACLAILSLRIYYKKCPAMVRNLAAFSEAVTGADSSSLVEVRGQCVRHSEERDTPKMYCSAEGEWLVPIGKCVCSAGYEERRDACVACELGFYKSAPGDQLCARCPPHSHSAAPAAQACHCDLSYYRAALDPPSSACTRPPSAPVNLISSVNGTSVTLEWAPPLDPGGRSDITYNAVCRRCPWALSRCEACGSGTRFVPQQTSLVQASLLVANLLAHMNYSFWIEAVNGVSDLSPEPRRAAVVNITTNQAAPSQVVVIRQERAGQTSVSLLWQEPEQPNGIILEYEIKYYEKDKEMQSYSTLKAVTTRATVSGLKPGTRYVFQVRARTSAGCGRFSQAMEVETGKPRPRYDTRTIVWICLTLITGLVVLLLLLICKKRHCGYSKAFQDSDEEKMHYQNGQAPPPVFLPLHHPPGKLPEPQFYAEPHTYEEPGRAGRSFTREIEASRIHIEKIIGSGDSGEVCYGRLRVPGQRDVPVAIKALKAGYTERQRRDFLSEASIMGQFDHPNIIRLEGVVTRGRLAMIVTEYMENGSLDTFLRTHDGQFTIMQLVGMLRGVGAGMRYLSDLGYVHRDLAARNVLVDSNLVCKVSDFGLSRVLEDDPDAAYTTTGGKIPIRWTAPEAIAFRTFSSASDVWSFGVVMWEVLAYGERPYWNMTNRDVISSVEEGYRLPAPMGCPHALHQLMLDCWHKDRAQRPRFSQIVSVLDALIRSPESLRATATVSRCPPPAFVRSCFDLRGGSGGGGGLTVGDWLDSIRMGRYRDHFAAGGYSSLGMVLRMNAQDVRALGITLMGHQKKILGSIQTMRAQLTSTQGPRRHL
The settings on record: at 1 µM.

Experiment [9] deals with T2, Ephrin type-A receptor 8 (Homo sapiens). The settings on record: at 10 µM.
Experiment [10] has as its target T3, Ephrin type-B receptor 1 (Homo sapiens) (UniProt P54762).
T3 sequence (whole entry): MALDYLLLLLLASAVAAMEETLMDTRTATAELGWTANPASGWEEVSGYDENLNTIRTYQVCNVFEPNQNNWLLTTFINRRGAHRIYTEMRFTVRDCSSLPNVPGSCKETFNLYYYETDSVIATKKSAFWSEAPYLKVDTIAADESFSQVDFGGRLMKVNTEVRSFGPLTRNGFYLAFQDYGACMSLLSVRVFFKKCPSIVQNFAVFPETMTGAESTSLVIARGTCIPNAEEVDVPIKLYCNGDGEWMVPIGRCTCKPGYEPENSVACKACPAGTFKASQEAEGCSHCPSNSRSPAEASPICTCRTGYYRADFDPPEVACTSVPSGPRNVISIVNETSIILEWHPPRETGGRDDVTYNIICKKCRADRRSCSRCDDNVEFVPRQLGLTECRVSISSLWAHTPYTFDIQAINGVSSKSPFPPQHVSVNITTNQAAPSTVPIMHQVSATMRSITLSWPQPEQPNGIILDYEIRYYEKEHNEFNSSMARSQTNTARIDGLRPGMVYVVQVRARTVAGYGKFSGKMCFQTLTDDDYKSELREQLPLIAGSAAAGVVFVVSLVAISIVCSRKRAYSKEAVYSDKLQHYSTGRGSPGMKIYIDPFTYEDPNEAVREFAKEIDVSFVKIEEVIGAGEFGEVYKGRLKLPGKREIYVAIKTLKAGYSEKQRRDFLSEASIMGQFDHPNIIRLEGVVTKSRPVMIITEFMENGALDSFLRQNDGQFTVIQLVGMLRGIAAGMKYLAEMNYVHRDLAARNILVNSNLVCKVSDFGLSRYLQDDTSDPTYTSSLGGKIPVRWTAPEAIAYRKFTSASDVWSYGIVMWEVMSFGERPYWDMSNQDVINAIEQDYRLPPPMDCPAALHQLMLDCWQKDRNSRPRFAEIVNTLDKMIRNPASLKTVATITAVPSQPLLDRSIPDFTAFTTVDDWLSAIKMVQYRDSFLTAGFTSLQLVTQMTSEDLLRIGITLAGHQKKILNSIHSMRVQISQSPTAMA
The settings on record: at 1 µM.

We go through one molecule from ChEMBL document CHEMBL2218924, “A broad activity screen in support of a chemogenomic map for kinase signalling research and drug discovery” (Biochem J, 2013).

Broadly, the residual activity is the signal under treatment as a percentage of the control signal.

Sequence of Ephrin type-A receptor 5 (Homo sapiens) (P54756 whole entry): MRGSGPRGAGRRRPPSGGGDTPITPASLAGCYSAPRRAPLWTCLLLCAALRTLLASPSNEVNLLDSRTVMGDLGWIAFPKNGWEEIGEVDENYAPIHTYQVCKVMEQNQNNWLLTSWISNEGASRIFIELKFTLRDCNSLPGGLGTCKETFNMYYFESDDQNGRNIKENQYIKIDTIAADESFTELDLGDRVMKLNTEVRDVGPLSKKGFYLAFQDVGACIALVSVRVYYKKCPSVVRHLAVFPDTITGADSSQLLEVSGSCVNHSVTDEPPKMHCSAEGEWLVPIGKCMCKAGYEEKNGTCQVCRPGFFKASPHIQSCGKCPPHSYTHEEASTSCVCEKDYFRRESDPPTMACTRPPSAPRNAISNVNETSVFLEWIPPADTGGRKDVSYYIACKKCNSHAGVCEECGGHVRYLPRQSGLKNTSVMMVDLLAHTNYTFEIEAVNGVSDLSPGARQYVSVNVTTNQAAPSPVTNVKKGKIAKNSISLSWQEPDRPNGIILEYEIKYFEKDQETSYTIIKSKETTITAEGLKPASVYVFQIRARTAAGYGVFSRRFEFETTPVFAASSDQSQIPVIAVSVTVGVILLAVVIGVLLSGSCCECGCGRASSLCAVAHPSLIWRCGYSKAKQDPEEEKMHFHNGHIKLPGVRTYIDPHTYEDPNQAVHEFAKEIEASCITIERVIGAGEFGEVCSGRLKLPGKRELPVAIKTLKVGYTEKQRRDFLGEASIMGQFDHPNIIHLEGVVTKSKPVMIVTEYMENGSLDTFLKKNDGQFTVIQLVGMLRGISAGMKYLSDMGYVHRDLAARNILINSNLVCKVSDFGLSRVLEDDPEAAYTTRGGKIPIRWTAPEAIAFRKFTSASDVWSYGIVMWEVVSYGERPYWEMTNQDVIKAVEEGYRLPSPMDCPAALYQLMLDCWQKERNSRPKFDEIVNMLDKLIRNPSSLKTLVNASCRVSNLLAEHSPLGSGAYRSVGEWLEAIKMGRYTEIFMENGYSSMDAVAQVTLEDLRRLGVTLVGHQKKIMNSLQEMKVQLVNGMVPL
Sequence of Ephrin type-A receptor 4 (Homo sapiens) (P54764 whole entry): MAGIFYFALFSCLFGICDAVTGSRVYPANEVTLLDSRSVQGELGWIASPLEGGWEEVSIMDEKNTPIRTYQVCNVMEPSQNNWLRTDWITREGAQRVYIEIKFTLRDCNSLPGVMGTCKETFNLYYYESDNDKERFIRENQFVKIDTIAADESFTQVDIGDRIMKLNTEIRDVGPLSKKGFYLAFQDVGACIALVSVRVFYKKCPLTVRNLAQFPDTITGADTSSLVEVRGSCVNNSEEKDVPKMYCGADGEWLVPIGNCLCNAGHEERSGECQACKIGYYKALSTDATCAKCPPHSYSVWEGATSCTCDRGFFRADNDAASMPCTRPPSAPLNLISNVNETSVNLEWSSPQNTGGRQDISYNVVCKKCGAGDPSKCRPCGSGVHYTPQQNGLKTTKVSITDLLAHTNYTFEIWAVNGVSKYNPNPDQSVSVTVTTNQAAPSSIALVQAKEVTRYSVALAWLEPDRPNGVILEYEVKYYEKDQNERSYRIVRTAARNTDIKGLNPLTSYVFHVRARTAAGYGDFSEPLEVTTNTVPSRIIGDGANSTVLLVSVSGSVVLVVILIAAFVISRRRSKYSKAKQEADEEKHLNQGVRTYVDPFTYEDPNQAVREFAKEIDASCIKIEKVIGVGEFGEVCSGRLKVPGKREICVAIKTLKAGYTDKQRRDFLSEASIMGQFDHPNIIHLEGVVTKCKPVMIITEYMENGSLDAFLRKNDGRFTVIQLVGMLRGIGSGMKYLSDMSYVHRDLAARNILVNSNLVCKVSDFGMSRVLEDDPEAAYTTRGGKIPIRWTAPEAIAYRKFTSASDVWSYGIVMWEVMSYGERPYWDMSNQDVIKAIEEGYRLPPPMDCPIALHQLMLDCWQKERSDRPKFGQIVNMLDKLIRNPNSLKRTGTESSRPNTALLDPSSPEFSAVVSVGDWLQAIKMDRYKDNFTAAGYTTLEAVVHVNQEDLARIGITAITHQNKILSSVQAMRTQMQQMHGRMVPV
Sequence of Ephrin type-A receptor 7 (Homo sapiens) (Q15375 28-998 limits assumed): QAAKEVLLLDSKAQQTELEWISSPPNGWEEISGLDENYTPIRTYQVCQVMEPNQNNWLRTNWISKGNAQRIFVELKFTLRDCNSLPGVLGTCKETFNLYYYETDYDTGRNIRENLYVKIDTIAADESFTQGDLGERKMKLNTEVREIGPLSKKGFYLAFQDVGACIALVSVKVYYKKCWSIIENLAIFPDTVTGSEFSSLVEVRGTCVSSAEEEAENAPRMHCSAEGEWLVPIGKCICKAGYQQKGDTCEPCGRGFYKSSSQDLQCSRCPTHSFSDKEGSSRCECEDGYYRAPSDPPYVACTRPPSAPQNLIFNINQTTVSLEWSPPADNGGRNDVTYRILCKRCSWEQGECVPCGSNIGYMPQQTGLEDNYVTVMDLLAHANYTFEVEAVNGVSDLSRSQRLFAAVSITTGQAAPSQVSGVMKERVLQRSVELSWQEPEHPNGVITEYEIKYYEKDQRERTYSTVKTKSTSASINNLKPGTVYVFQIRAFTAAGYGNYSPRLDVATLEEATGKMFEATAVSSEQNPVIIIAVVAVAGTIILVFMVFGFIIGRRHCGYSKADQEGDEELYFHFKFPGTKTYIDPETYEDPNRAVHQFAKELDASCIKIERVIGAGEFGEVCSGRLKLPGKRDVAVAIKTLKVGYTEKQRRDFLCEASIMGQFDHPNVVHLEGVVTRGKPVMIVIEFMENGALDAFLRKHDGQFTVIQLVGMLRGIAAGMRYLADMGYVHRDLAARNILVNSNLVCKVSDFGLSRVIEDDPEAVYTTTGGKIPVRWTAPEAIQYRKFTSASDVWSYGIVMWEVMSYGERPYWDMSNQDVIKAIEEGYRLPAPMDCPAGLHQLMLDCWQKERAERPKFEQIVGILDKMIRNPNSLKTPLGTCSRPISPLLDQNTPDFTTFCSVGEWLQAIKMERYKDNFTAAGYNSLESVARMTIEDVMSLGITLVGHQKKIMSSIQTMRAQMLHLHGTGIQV

Regarding `Cc1nc2cc3nc(-c4cccs4)cnc3cc2n1C`, the residual activity in [1] was determined as 94%; in [2], 115%; in [3] it was 96%; in [4], 107%; in experiment [5], 114%; in [6] it was 104%. Besides, the residual activity was 90% in experiment [7], 111% in experiment [8], 96% in experiment [9] and 103% in experiment [10].
